In PubChem BioAssay one finds composite z-score data, which are given here for eleven molecules.

Each structure is given as a SMILES string.

This assay deals with PRMT1 (protein arginine N-methyltransferase 1). Briefly: PRMT1 binders on small-molecule microarrays, primary screen, biochemical, small-molecule microarray, 635 nm fluorescence (AID 1088).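 Further: binding of Prmt1 protein to compounds spotted on small-molecule microarray slides.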 The following applies: small-molecule microarray binding, higher = more signal.
`COc1ccc(C(O)C2C=CC3C(=O)N(c4ccccc4)C(=O)C3N2Nc2ccc(C#N)cc2)c2ccccc12` (stereo unspecified) yielded a composite z-score of 1.35. The result for `COCCOC(=O)N1C(=O)[C@@]2(c3ccccc31)[C@H](C(=O)N1CCN(c3ncccn3)CC1)[C@H]1C(=O)O[C@H](c3ccccc3)[C@H](c3ccccc3)N1[C@@H]2c1ccc(OCCO)cc1` reads 1.56.

`CC=CC(O)C1C=CC2C(=O)N(c3ccccc3)C(=O)C2N1Nc1ccccc1` (stereo unspecified): the composite z-score amounted to 1.55. `Cc1ccc(S[C@]2(C(=O)NCC(F)(F)F)CC(=O)N(Cc3ccccc3)[C@@H]2c2ccc(CO)cc2)cc1`: the composite z-score is 0.293. On to `[N-]=[N+]=Nc1ccccc1C[C@@]1(C(=O)O)N=C(c2ccc(OCCCO)cc2)O[C@@H]1c1ccccc1`, for which the composite z-score was determined as 0.616.

`COCCCNC(=O)[C@]1(Cc2ccccc2CN=[N+]=[N-])N=C(c2ccc(OCCCO)cc2)O[C@@H]1c1ccccc1` yielded a composite z-score of 0.972.

The molecule `CC(C)OC(=O)CC(=O)CC(O)c1cccc(C#N)c1` (stereo unspecified) yielded a composite z-score of 0.864. Under `CCCC=C(CCC)[C@@H](NP(=O)(c1ccccc1)c1ccccc1)c1ccc(C(F)(F)F)cc1` stands 0.804; under `CCCN1C(=O)[C@]2(Cc3ccccc3)N=C(c3ccc(OCCCO)cc3)O[C@@H]2c2ccccc21`, 1.54. The result for `C[C@]12C(=O)N(CCCCCCO)[C@@H]3C(=O)N(c4ccc(Cl)cc4)CC=CC31O[C@@H]1/C=C\CCCOC(=O)C12` (stereo partly specified) reads 0.807; that for `COCCOC(=O)N1C(=O)[C@@]2(c3ccccc31)[C@H](c1ccc(OCCO)cc1)N1[C@H](c3ccccc3)[C@H](c3ccccc3)OC(=O)[C@H]1[C@@H]2C(=O)Nc1nc2ccccc2s1`, 1.45.
